The results in this text go back to PubChem BioAssay (Tox21).

Records with an inconclusive call do not appear. Where a structure was tested more than once in an assay, its records may differ in their call. Activity calls are given as the source filed them. Unless noted, calls follow the shape of the dose curve; as a rule, active = well fitted curve in the direction sought with a large enough effect in the repeat runs; inconclusive = weak or mixed curves; inactive = no such curve, though single readings can be large; an effect the other way counts as inactive or inconclusive.

Assay [1] deals with Thyrotropin receptor (Homo sapiens) (UniProt P16473). Nature of the assay: qHTS assay to identify small molecule antagonists of the thyroid stimulating hormone receptor (TSHR) signaling pathway (AID 1259385; calls by dose curve; also: nearly all actives have a fitted effect of over 20% in size). The procedure, abridged: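 TSHR-HEK293 cells were plated and held 18 h at 37C/5% CO2, then given compound plus Ro20-1724 and stimulated with TSH at 1.5 ng/mL final. After 30 min at room temperature, cAMP was detected with cAMP-d2/anti-cAMP-cryptate (1 h) by fluorescence.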
(In general: qHTS replaces the single test concentration by a dilution series.)

A short description of assay [2]: qHTS assay to identify small molecule agonists of the estrogen receptor alpha (ER-alpha) signaling pathway in the presence of an antagonist - cell viability counter screen (AID 1259386).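 Also: cells exposed to compounds for 22 h at 37 °C before the viability read; nearly all actives have a fitted effect of over 30% in size.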 Also: potency is read from the fitted curve at half-maximal effect. In short, it runs like this: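 ICI-182,780 at 10.0nM final accompanies the compound titration (15 concentrations, 22hr, 37C) on VM7Luc4E2 cells. The CellTiter-Fluor fluorescence readout runs in the same wells as the luciferase assay.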

The target in assay [3] is Progesterone receptor (Homo sapiens) (UniProt P06401). Nature of the assay: qHTS assay to identify small molecule agonists of the progesterone receptor (PR) signaling pathway (AID 1346784; calls by dose curve; also: nearly all actives have a fitted effect of over 30% in size). In short, it runs like this: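 Cells (PR-UAS-bla HEK 293T, GripTite) were plated in assay medium containing 2% charcoal-stripped FBS and incubated 6 hr. Test compounds in DMSO were added for 16 hr at 37C. FRET substrate was then loaded for 2 hr at room temperature before fluorescence reading.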

The target is the same in assay [4]. Nature of the assay: qHTS assay to identify small molecule antagonists of the progesterone receptor (PR) signaling pathway (AID 1346795; active = well fitted inhibition curve with a large enough effect in the signal ratio in the repeat runs, not every such curve was filed as active; the % refers to the signal ratio). In short, it runs like this: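 Antagonist mode: compounds tested against 1 nM (final) promegestone stimulation in HEK293T cells expressing PR-UAS-bla reporter, 16 hr at 37C, 5% CO2; beta-lactamase activity detected via B/G FRET substrate after 2 hr at room temperature.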

Assay [5] is described as follows: qHTS assay to identify small molecule antagonists of the progesterone receptor (PR) signaling pathway - cell viability counter screen (AID 1346798). Also: series mostly up to about 92 µM; nearly all actives have a fitted effect of over 50% in size. The procedure, abridged: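 Counter screen for cytotoxicity: viability of PR-UAS-bla HEK293T cells was measured with CellTiter-Glo luminescence following 16 hr compound exposure in the presence of R5020.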
The nature of assay [6]: qHTS assay to identify small molecule agonists of the progesterone receptor (PR) signaling pathway - cell viability counter screen (AID 1346799; calls by dose curve; also: nearly all actives have a fitted effect of over 45% in size). The procedure, abridged: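 Cells (PR-UAS-bla HEK293T) are plated at 3,000/well in 2% charcoal-stripped FBS medium, rested 6 hr, dosed and incubated 16 hr at 37C. CellTiter-Glo is then added and luminescence measured after 30 min at room temperature.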

A short description of assay [7]: qHTS assay to identify small molecule antagonists of the TGF-beta/Smad signaling pathway - cell viability counter screen (AID 1346824). Also: nearly all actives have a fitted effect of over 50% in size. In short, it runs like this:
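SBE-bla HEK 293T cells were plated overnight at 37 C, then given compounds in DMSO plus TGF-beta1 (added as 0.25 ng/mL solution) for 5 hr. After the bla read, CellTiter-Glo was added to the same wells and luminescence read after 30 min at room temperature.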

Assay [8] can be described thus: qHTS assay to identify small molecule agonists of the TGF-beta/Smad signaling pathway - cell viability counter screen (AID 1346829). Also: top concentration of the series differs between compounds; nearly all actives have a fitted effect of over 45% in size. The procedure, abridged: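 SBE-bla HEK 293T cells plated overnight, compound exposure 5 hr at 37 C. Viability read in the same wells by CellTiter-Glo luminescence after 30 min at room temperature, following the beta-lactamase read.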

Assay [9] can be described thus: qHTS assay to identify small molecule agonists of the TGF-beta/Smad signaling pathway (AID 1346859; active = well fitted activation curve with a large enough effect in the signal ratio in the repeat runs, not every such curve was filed as active; the % refers to the signal ratio; also: series mostly up to about 77 µM). The procedure, abridged:
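Reporter line: HEK 293T with stably integrated SBE-controlled beta-lactamase. Compound exposure lasts 5 hr at 37 C and 5% CO2; substrate loading follows for 2 hr at room temperature, with emission read at 460 and 530 nm.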

Assay [10] has as its target Thyrotropin-releasing hormone receptor (Homo sapiens) (UniProt P34981). The assay can be described thus: qHTS assay to identify small molecule antagonists of the thyrotropin-releasing hormone receptor (TRHR) signaling pathway (AID 1346877; active = well fitted inhibition curve with a large enough effect in the repeat runs, not every such curve was filed as active; also: series mostly up to about 51 µM). The procedure, abridged: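 Screening used HEK293 cells engineered with TRHR, with a brief 5 min room-temperature compound exposure preceding addition of TRH to 1 nM. The read-out was kinetic calcium-dye fluorescence, concentration-response from 15 doses in triplicate.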

Sequence of Thyrotropin receptor (Homo sapiens) (P16473 whole entry, looked up): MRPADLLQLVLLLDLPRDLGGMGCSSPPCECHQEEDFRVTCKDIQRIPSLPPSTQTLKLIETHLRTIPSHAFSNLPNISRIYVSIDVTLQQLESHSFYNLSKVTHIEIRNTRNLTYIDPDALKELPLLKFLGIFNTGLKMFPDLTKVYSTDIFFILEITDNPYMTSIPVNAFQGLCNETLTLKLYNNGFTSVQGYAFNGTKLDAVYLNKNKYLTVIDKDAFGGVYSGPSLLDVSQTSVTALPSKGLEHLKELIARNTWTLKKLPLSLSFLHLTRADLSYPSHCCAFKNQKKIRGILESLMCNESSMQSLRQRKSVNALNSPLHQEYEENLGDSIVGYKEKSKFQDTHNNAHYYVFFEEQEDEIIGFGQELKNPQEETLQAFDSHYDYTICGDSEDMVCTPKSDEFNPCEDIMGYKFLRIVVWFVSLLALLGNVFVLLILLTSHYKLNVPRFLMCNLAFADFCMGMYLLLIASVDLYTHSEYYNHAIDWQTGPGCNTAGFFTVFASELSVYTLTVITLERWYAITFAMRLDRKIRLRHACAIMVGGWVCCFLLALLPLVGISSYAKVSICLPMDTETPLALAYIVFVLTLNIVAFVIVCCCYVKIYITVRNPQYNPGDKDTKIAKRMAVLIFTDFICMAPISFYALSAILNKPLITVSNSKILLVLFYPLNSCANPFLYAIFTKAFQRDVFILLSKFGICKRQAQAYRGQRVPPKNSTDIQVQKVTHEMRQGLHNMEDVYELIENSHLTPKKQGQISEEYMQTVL
Sequence of Progesterone receptor (Homo sapiens) (P06401 whole entry, looked up): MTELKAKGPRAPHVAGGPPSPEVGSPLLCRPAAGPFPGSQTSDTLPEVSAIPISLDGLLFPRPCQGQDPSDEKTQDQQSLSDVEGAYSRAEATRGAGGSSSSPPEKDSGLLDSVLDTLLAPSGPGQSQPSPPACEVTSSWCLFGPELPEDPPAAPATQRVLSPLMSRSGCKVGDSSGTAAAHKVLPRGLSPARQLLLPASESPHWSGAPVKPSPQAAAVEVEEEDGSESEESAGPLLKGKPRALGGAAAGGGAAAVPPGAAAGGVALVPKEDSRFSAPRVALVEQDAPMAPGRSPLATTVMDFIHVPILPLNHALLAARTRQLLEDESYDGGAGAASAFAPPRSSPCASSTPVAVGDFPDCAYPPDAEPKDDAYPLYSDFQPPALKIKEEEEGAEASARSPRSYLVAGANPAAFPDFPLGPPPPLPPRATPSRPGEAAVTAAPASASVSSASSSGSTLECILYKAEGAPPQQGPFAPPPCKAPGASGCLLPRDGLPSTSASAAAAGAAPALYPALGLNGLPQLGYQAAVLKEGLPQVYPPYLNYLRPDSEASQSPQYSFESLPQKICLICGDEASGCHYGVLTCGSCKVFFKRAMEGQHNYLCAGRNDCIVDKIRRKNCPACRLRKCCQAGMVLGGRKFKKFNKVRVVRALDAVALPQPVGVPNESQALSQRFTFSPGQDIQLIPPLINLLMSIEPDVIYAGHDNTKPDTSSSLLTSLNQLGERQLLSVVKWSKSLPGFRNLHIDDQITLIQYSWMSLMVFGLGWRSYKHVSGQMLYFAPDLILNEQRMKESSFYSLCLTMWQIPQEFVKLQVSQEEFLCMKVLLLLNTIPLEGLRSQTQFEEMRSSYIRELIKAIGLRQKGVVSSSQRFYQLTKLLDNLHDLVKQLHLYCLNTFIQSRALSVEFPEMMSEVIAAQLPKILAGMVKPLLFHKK
Sequence of Thyrotropin-releasing hormone receptor (Homo sapiens) (P34981 whole entry, looked up): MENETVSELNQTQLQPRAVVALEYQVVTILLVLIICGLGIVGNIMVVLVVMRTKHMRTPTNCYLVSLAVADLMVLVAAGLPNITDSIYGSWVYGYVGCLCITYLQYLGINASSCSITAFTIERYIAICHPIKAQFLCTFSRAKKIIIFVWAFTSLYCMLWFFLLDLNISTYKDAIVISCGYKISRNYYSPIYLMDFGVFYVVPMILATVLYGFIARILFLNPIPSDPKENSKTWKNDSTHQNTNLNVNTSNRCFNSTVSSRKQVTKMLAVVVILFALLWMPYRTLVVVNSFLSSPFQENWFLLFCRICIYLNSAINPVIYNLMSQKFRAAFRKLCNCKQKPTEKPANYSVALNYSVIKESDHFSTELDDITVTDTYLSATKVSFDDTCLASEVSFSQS

As for `O=C/C=C/c1ccccc1`, the outcome in assay [1], in [6], in assay [9] and in assay [10] was inactive. The Potency result in [2], in [3], in [4], in [5], in [7] and in assay [8] was “inactive” throughout.
Turning to `CC(=O)C1CCOC1=O` (centres undefined), the molecule was called inactive in [1], in assay [6] and in assay [9]. Also, the Potency result in assay [2], in assay [3], in assay [4], in assay [5], in assay [7] and in assay [8] was “inactive” in each case.
With `C=CC(=O)OCC(CC)CCCC` (centres undefined), the molecule was classed as inactive in [1], in assay [6] and in assay [9]. Further, the Potency entry in assay [2], in assay [3], in assay [4], in assay [5], in assay [7] and in assay [8] was “inactive” each time.
For `CN(C)C(=O)Nc1cccc(C(F)(F)F)c1`, the result in [1], in assay [6], in assay [9] and in assay [10] was inactive. The Potency entry in assay [2], in [3], in [4], in [5], in assay [7] and in assay [8] was “inactive” in each case.
Regarding `C/C=C/c1ccc2c(c1)OCO2`, the call in assay [1], in [6] and in assay [9] was inactive. In addition, the Potency entry in assay [2], in assay [3], in assay [4], in assay [5], in assay [7] and in assay [8] was “inactive” in each case.
Turning to `CC[N+](=O)[O-]`, the molecule was called inactive in assay [1], in assay [6] and in assay [9]. Further, the Potency result in [2], in assay [3], in assay [4], in [5], in assay [7] and in assay [8] was “inactive” throughout.
Turning to `CN(C)NC(=O)CCC(=O)O`, the molecule was called inactive in assay [1], in [6] and in assay [9]. The Potency result in assay [2], in assay [3], in assay [4], in assay [5], in [7] and in assay [8] was “inactive” each time.
Take `Nc1ncc([N+](=O)[O-])s1`: the molecule was called inactive in assay [1], in [6] and in [9]. In [2], the Potency was 54.9 µM (active) and inactive. Besides, the Potency entry in [3], in assay [4], in assay [5], in assay [7] and in assay [8] was “inactive” each time.
For the molecule `C=CC(=O)OCCCCCC(C)C`, the molecule was called inactive in assay [1], in assay [6], in assay [9] and in [10]. Moreover, the Potency result in assay [2], in [3], in assay [4], in [5], in assay [7] and in assay [8] was “inactive” each time.
Regarding `O=[N+]([O-])c1ccc(Cl)c(Cl)c1`, the call in [1], in [6], in [9] and in assay [10] was inactive. Moreover, the Potency entry in [2], in assay [3], in assay [4], in assay [5], in assay [7] and in [8] was “inactive” each time.
With `COC(C)(C)CCCC(C)C/C=C/C(C)=C/C(=O)OC(C)C` (centres undefined), the outcome in assay [1], in assay [6], in assay [9] and in assay [10] was inactive. In addition, the Potency result in [2], in assay [3], in [4], in assay [5], in [7] and in assay [8] was “inactive” in each case.
For the molecule `Cc1cc(O)ccc1Cl`, the call in assay [1], in assay [6], in assay [9] and in assay [10] was inactive. Besides, the Potency result in assay [2], in assay [3], in [4], in assay [5], in assay [7] and in assay [8] was “inactive” throughout.
On to `O=C(O)COc1ccccc1`, for which the result in assay [1], in assay [6], in [9] and in assay [10] was inactive. For the same molecule, the Potency result in [2], in [3], in [4], in [5], in assay [7] and in assay [8] was “inactive” in each case.
With `CCOP(=S)(OCC)Oc1cc(C)nc(C(C)C)n1`, the result in assay [1], in assay [6], in assay [9] and in assay [10] was inactive. Besides, the Potency result in [2], in assay [3], in assay [4], in [5], in assay [7] and in assay [8] was “inactive” throughout.
For the molecule `Nc1cc(Cl)cc(Cl)c1`, the result in [1], in assay [6], in [9] and in assay [10] was inactive. The Potency result in assay [2], in assay [3], in assay [4], in assay [5], in [7] and in [8] was “inactive” throughout.
In the case of `CN(C)C(=O)Cl`, the molecule was called inactive in assay [1], in assay [6], in assay [9] and in assay [10]. The Potency result in assay [2], in assay [3], in [4], in assay [5], in assay [7] and in [8] was “inactive” each time.
In the case of `CSc1nnc(C(C)(C)C)c(=O)n1N`, the call in [1], in assay [6], in assay [9] and in assay [10] was inactive. For the same molecule, the Potency entry in [2], in [3], in assay [4], in assay [5], in [7] and in assay [8] was “inactive” in each case.
`CCOc1ccc(N)cc1`: the call in assay [1], in [6], in assay [9] and in [10] was inactive. Further, the Potency result in [2], in assay [3], in assay [4], in [5], in assay [7] and in assay [8] was “inactive” each time.
`CCOC(=O)CC(SP(=O)(OC)OC)C(=O)OCC` (centres undefined): the call in [1], in assay [6], in assay [9] and in assay [10] was inactive. Moreover, the Potency entry in assay [2], in assay [3], in assay [4], in assay [5], in [7] and in assay [8] was “inactive” throughout.
`Sc1ccccc1`: the call in [1], in [6], in [9] and in assay [10] was inactive. Further, the Potency entry in [2], in [3], in assay [4], in [5], in assay [7] and in [8] was “inactive” throughout.
Turning to `Cl/C=C/Cl`, the call in [1], in [6], in assay [9] and in [10] was inactive. In addition, the Potency entry in assay [2], in assay [3], in assay [4], in assay [5], in [7] and in [8] was “inactive” in each case.
Consider `CC(C)c1cccc(C(C)C)c1O`, for which the molecule was called inactive in [1], in assay [6], in assay [9] and in [10]. The Potency result in [2], in assay [3], in assay [4], in [5], in assay [7] and in [8] was “inactive” each time.
